Hit rate of the full screen: of about 96,000 compounds, about 100 (0.1%) were called active. The sample holds actives, similar compounds and a random draw of the others, so the mix is not that of the screen.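 How the source made its calls: active means displacement above 50% at 20 µM plus a fluorescence interference ratio under 1.5; inactive means the rest.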 Potency and affinity values are given separately.
Target: Bcl-2-like protein 10 (Homo sapiens) (UniProt Q9HD36)
Assay: displacers of TR3 peptide from Bcl-B, primary screen, selectivity assay for Bfl-1 inhibitor project, biochemical, fluorescence polarization, FITC-TR3 peptide (AID 748);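 further: plate controls were wells without compound for no effect and wells lacking Bcl-B protein for full effect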
Settings: FP displacement of FITC-TR3 peptide from Bcl-B; at 20 µM; hits give high values

displacement, inactive:
CCCCC(=O)NC1=NC(=O)C(C)(C)S1 -8%
COc1ccccc1-n1nnnc1SCc1cc2c(cc1Br)OCO2 2.6%
Cc1c(N2C(=O)c3cccc4cccc(c34)C2=O)c(=O)n(-c2ccccc2)n1C -13.8%
CCCCOC(=O)Cn1c(=O)n(CC(=O)OCCCC)c2ccccc21 3.3%
COc1ccccc1-c1nnc2sc(COc3ccccc3)nn12 0.4%
CCOC(=O)c1cnc2cc3c(cn2c1=O)CCCC3 0%
Cc1ccccc1Oc1ccc(S(=O)(=O)NCCC(=O)O)cc1 0.5%
CCc1cc(C(=O)Cc2cnn(-c3ccccc3)c2)c(O)cc1O -5.9%
Cn1c(N2CCN(C(=O)NCc3ccccc3)CC2)nc2ccccc21 6.9%
CC(=O)Nc1nnc(SCC(=O)NCCOc2ccccc2)s1 -9.4%
COc1ccc(NC(=O)C2CCCN(c3c4c(nc5ncnn35)CCC4)C2)cc1 (stereo not drawn) -4.1%
O=S(=O)(c1ccc(S(=O)(=O)N2CCCN(Cc3ccccc3)C2)cc1)N1CCCCCC1 0.8%
NC(=O)c1cc(N)ccc1N1CCCC1 7.2%
CC(NC(=O)CSc1nnc(CC(=O)Nc2ccc(Cl)c(Cl)c2)n1C)c1ccccc1 (stereo not drawn) -13.6%
Cc1cc(NC(=O)CN2CCN(S(=O)(=O)c3ccc4ccccc4c3)CC2)no1 -1%
CCOc1cc(N2CCOCC2)c(OCC)cc1NC(=O)CN1C(=O)NC2(CCc3ccccc32)C1=O (stereo not drawn) -7.8%
O=C1CC(SC(=NCc2ccc3c(c2)OCO3)Nc2ccccc2)C(=O)N1c1ccccc1 (stereo not drawn) 0.5%
CCn1c(SCC(=O)Nc2ccc(NC(C)=O)cc2)nnc1C1CC1 -2.2%
COc1ccc(OCC(=O)N/N=C/c2ccc(O[C@@H]3O[C@H](CO)[C@@H](O)[C@H](O)[C@H]3O)cc2)cc1 -3.2%
CCn1c(SCC(=O)c2ccc(O)c(O)c2)nnc1-c1ccc(C)cc1 33%
COc1ccc(N=C2SC(CC(=O)Nc3ccccc3)C(=O)N2CC2CCCO2)cc1 (stereo not drawn) -7.7%
O=c1oc2c3c4c(cc2c2c1CCC2)OCCN4CCC3 49.8%
O=C1NC2(CCCCC2)NN1c1ccccc1 -5.6%
O=c1c(-c2ccccc2)coc2c(CN3CCCC3)c(O)ccc12 0.4%
O=C(CCS(=O)(=O)c1ccc(Br)cc1)N1CCN(Cc2ccccc2)CC1 -5%
c1csc(Cn2c(-c3cccs3)nc3ccccc32)c1 -27.7%
Clc1cccc(/C=N\Nc2nccs2)c1 -14.4%
Cn1c(=O)c2nnn(/N=C(\c3ccccc3)C3CC3)c2n(C)c1=O 0.7%
CCSc1nc(O)c(Cc2ccccc2)c(=O)[nH]1 10.2%
CC(C)(C)C(=O)CSc1nccc(=O)[nH]1 2.2%
Cc1ccc(NC(=O)CCn2nc(C)cc2C)c(C)c1 -5%
Cn1c(=O)c2c3c(sc2n2c(SCc4ccc5c(c4)OCO5)nnc12)COC(C)(C)C3 -8.4%
O=C(CN1C(=O)C2CCCCC2C1=O)Nc1nc(-c2ccccn2)cs1 (stereo not drawn) -3.3%
CSc1nnc2n(Cc3ccccc3)c(=O)c3c4c(sc3n12)COC(C(C)C)C4 (stereo not drawn) 1.6%
COCCNC(=O)CCCn1c(=O)c2ccccc2n(CC(=O)NCCC2=CCCCC2)c1=O -8.5%
CCCCC(=O)Nc1ccc(NC(=O)CCCC)nc1 -8.6%
COc1ccc(-c2cc(C(F)(F)F)nc(SCC(=O)N3CCOCC3)n2)cc1OC -2.2%
COc1ccc2c(c1)c(=O)oc1c(C)c(OCC(=O)N3CCc4ccccc4C3)ccc12 17.9%
CC(=O)N1CCN(S(=O)(=O)c2ccc(S(=O)(=O)NC3CC3)cc2)CC1 -5.1%
O=C(NCc1ccco1)c1cc(-c2ccc(F)cc2)on1 1.1%
O=C(NCc1ccco1)c1cccs1 -12.3%
Cc1nnc(SCCn2c(N3CCC(C)CC3)nc3c2c(=O)[nH]c(=O)n3C)s1 -6.3%
CCc1ccc(-n2nc3ccc(NC(=O)c4ccc5c(c4)OCO5)cc3n2)cc1 -1%
O=C(O)c1cnn2c(C(F)(F)F)cc(-c3ccco3)nc12 35.7%
CCCOc1cc(C)nc(-c2ccccc2O)n1 -2.4%
COc1cccc(Cn2c(-c3cccs3)noc2=O)c1 -1.2%
CC(=O)Nc1cc(S(=O)(=O)Nc2ccccc2C)c(C)cc1C -3.3%
Cc1c(Cl)cccc1-n1c(SCC(=O)NCc2ccccc2Cl)nnc1-c1ccncc1 -10.8%
CS(=O)(=O)N(Cc1ccc(C(=O)Nc2ccccc2Sc2ccccc2)cc1)c1ccccc1 -11.2%
CCn1c(Cn2nnc(-c3ccccc3)n2)nnc1SCC(=O)Nc1ccc(N(C)C)cc1 4.2%
Cc1nn(Cc2cccc(C(=O)Nc3ccn(Cc4ccccc4)n3)c2)c(C)c1[N+](=O)[O-] 3.7%
COc1cc(NC(=O)COC(=O)c2nc3nc(C)cc(C)n3n2)cc(OC)c1 0.7%
CCn1c(SCc2ccc(C#N)cc2)nnc1-c1cccc(Cl)c1 -1.6%
O=C1CCCN1c1ccc(Br)cc1 -0.3%
O=C(CCN1Cc2ccccc2C1)c1ccc2c(c1)OCCO2 0.8%
COc1ccc(OCCCC(=O)NC(C)c2ccccc2)cc1 (stereo not drawn) 3.5%
CCn1c(SCC(N)=O)nc2sc3c(c2c1=O)CCCC3 1.5%
Cc1ccc(OCC(=O)Nc2ccc(N3CCOCC3)cc2)cc1 4.4%
COC(=O)c1ccc(Oc2c(C(F)(F)F)oc3c(CN4CCN(C)CC4)c(O)ccc3c2=O)cc1 4.9%
O=C(CSc1nnc2c3ccccc3c3ccccc3c2n1)Nc1ccccc1 -29.6%
CC(=O)c1ccc2c(c1)C1C=CCC1C(c1ccncc1)N2 (stereo not drawn) -8.3%
CCc1c(C)nc2[nH]nc(-c3ccccc3)n2c1=O 3.2%
Nc1csnc1C(=O)O 1.9%
O=S1(=O)CCC(NS(=O)(=O)c2cccc3cccnc23)C1 (stereo not drawn) -3.6%
O=C(CC1C(=O)OCN1C(=O)OCc1ccccc1)OCC(=O)c1ccccc1 (stereo not drawn) -0.3%
CCOc1cc(/C=C2\SC(=S)N(Nc3ccccc3)C2=O)ccc1O -87.6%
COc1ccc2c(c1)c(=O)oc1cc(OCC(=O)NC3CC3)ccc12 -27.3%
N/C(COc1ccc(F)cc1)=N\NC(=O)c1cccnc1Oc1ccccc1 12.1%

— PubChem BioAssay AID748 (Sanford-Burnham Center for Chemical Genomics, 2007)
